# Screens as filed in PubChem.
# Sampled rows, rich in hits. Any-hit rate of the full collection: about 5.7%.
# hgDAF12 agonist = H. glycines DAF-12 receptor agonists, primary screen, cell-based, luminescence, HEK293, GAL4 fusion, UAS-luciferase. hit rate 1.8% among 370,000. HEK293 GAL4-hgDAF12 UAS-luciferase reporter, agonist luminescence; normalized to butyrate control. Nuclear hormone receptor DAF-12 (Heterodera glycines), GAL4 fusion. activation, % at 6.8 µM. AID 687014, 2013;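 active means activation above a cutoff set at the mean of all screened compounds plus 3 SD, cut at about 10% in these data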;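 further: 0% = DMSO wells and 100% = sodium butyrate wells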
# DAX1 inh-1 = DAX1 (NR0B1) inhibitors, primary screen, cell-based, HEK293, Gal4-DAX1, luciferase luminescence; Nuclear receptor subfamily 0 group B member 1 (Homo sapiens), P51843; HEK293 Gal4-DAX1 luciferase reporter; inhibition, % at 6.75 µM; hit rate 0.99% among 340,000; AID 504766, 2011;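 active means inhibition above the mean over all tested compounds plus 3 SD, cut at about 4.2% in these data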;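 further: 0% = DAX1-transfected cells with DMSO and 100% = empty-vector control cells with DMSO; inhibition shows as a rise in luminescence from relieved DAX1 repression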
# AHR act = AHR activators, primary screen, cell-based, luminescence, luciferase reporter, human; AHR-responsive luciferase reporter cells; AID 2796, 2010; activation, % at 5 µM; hit rate 2.5% among 320,000; in the data active means activation above about 47%;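 further: 0% = vehicle wells and 100% = reference agonist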
# Target sequence (P35869 whole entry, looked up): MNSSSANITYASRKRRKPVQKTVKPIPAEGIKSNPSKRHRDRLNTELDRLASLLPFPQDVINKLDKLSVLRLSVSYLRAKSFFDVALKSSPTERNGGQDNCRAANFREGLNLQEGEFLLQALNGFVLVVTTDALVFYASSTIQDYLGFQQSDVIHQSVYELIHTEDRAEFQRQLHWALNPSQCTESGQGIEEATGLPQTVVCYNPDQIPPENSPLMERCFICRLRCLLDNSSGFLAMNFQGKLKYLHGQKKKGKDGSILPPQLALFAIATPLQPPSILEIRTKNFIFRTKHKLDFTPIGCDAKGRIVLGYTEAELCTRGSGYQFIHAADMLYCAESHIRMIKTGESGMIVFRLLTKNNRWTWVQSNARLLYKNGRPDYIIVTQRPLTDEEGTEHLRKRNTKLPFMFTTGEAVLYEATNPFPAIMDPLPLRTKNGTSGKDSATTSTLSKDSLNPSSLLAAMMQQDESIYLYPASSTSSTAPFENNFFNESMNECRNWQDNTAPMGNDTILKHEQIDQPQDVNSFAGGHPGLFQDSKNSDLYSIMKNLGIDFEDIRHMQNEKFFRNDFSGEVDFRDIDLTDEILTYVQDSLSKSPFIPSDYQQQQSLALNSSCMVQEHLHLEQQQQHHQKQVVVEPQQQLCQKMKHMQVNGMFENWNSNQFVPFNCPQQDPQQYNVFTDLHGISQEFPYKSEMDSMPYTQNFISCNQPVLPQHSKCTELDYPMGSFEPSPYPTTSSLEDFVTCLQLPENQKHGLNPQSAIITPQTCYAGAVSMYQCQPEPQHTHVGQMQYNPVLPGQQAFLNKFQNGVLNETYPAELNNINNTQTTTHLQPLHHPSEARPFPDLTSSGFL
# hcDAF12 agonist = H. contortus DAF-12 nuclear receptor activators, primary screen, cell-based, luminescence, HEK293, lit1-tk-luc reporter. hit rate 1.4% among 370,000. AID 652067, 2013. HEK293 hcDAF-12 lit1-tk-luc reporter; 0% DMSO, 100% Δ7-dafachronic acid. activation, % at 6.8 µM;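 active means activation above the mean of all tested compounds plus 3 SD, cut at about 5.5% in these data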;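 further: 100% = response to 3 µM Δ7-dafachronic acid high control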
# DAX1 inh-2 = DAX1 (NR0B1) inhibitors on StAR promoter, primary screen, cell-based, luminescence, SF-1 (NR5A1), full-length DAX-1. HEK293T StAR-luciferase reporter, SF-1/DAX-1 repression relief. inhibition, % at 6.8 µM. hit rate 1.1% among 370,000;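 active means inhibition above the mean over all tested compounds plus 3 SD, cut at about 3.6% in these data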;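 further: 0% = DAX-1 cells with DMSO and 100% = cells lacking DAX-1 with DMSO; higher inhibition means more luminescence from relief of DAX-1 repression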
# ssDAF-12 act = S. stercoralis DAF-12 nuclear receptor activators, primary screen, cell-based, luminescence, HEK293, GRIP1 co-expression, lit1-tk-luc; AID 652126, 2013; activation, % at 6.8 µM; hit rate 1% among 370,000; HEK293 ssDAF-12/GRIP1 lit1-tk-luc reporter; % of 3 µM dafachronic acid response; Nuclear hormone receptor DAF-12 (Strongyloides stercoralis);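 active means activation above the mean over all tested compounds plus 3 SD, cut at about 0.9% in these data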;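 further: 0% = DMSO-only wells and 100% = 3 µM delta7-dafachronic acid wells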
# An asterisk follows results filed as active; / = no result given.
SMILES,hgDAF12 agonist,DAX1 inh-1,AHR act,hcDAF12 agonist,DAX1 inh-2,ssDAF-12 act
Cc1ccc2nc(N(CCN(C)C)C(=O)c3ccc4c(c3)OCCO4)sc2c1,4,2,21,1,3,-1
CCCCNCc1cc2ccccc2o1,-5,4.5*,-1,1,1,-1
COc1cc2c(cc1OC)-c1c(OC)c(OC)cc3ccnc(c13)C2=O,-5,-3,48*,-4,-2,-2
Cn1c(NCCN2CCCC2)nc2cc(-c3ccccc3)sc2c1=O,0,/,/,0,1,0
Cc1ccccc1Nc1nc(-c2sc(NC(=O)c3ccccc3)nc2C)cs1,/,/,62*,/,/,/
O=c1[nH]c(-c2ccccc2)cnc1-c1ccccc1,11*,/,2,5,2,0
Cc1ccc(NC(=O)COC(=O)CC2CC3CCC2C3)cc1S(=O)(=O)N1CCOCC1 (configuration not stated),-2,0,0,0,3.6*,-2
CC(=O)NC(Cc1cccc(F)c1)C(=O)NC1CCN(C(=O)c2cccc(C)c2)CC1 (configuration not stated),-3,5.4*,1,0,0,-1
CC(C)(C)CC(=O)Nc1nnc(CCc2ccccc2)s1,5,1,4,2,1,0
CCOc1ccccc1NC(=O)CNC(=O)c1nn(-c2ccc(OC)c(OC)c2)c(=O)c2ccccc12,1,-1,-1,0,0,-2
O=C1CSC(c2ccccc2F)N1CCN1CCCCC1 (configuration not stated),-1,0,-1,-1,0,-2
COc1ccccc1Nc1nc(-c2sc(NC(=O)c3ccco3)nc2C)cs1,0,-1,79*,-2,-1,-2
COc1cc(F)ccc1-c1cc(C(=O)Nc2ccc(C)c(NS(C)(=O)=O)c2)[nH]n1,-6,/,/,-3,-7,-2
CN(C)C/C=C/C(O)(c1ccccc1)c1ccccc1,-3,1,-2,-1,1,-1
c1ccc2c(c1)ccc1nnc(SCc3ccc4c(c3)OCO4)n12,3,1,65*,-2,1,-1
CC(=O)C1=C(C)NC(SCC(=O)c2ccc(F)cc2)=C(C#N)C1CC(C)C (configuration not stated),12*,-1,27,-1,1,-1
O=C(O)c1c(F)c(F)cc2ccccc12,3,2,0,1,0,1
O=C(COC(=O)CNC(=O)c1ccccc1)NCCCc1ccccc1,-3,1,0,0,0,-2
O=C(CO/N=C/c1ccccc1OC(F)F)N1CCc2ccccc21,3,2,11,6.5*,0,-1
Cc1cccnc1Nc1nc(-c2ccc(O)cc2)cs1,9,2,5,0,2,-1
COc1ccc(C(=O)Nc2ccccc2C(=O)Nc2ccncc2)cc1,1,0,61*,3,-1,-1
c1cnc2nc(-c3ccc4c(c3)OCO4)cn2c1,13*,1,64*,3,4.1*,-1
COC(=O)c1ccc(NC(=O)c2ccccc2CC[N+](=O)[O-])cc1,3,0,1,-2,1,-1
COCCn1c(=NC(=O)CSCC(=O)NC2CCCCC2)sc2cc(OC)ccc21,-2,2,1,-1,-1,-1
Nc1ccc2c(c1)C/C(=C/c1ccco1)C2=O,2,3,2,5,1,0
SMILES,hgDAF12 agonist,DAX1 inh-1,AHR act,hcDAF12 agonist,DAX1 inh-2,ssDAF-12 act
Cc1cc(C(F)(F)Cl)n2ncc(-c3ccccn3)c2n1,0,2,64*,2,0,1.2*
O=C(Nc1ccsc1C(=O)O)c1ccccc1,3,2,5,0,0,-1
CN(C)c1ccc(NC(=O)c2ccc3nsnc3c2)cc1,11*,1,1,2,3,0
O=C(COC(=O)Cn1cnc2ccccc2c1=O)Nc1cc(Cl)ccc1[N+](=O)[O-],0,0,15,5.6*,0,1
COCCN(C(=O)COC(=O)c1ccc2c(c1)OCO2)c1c(N)n(Cc2ccccc2)c(=O)[nH]c1=O,0,4.4*,/,-1,-1,-2
CC(C)(C)C(=O)NC(=S)N1CCc2ccccc21,0,1,16,3,1,-1
Cc1nn(-c2ccccc2)c(N)c1N=Nc1ccc(Cl)cc1,18*,3,6,3,2,-1
CCOC(=O)Cc1csc(NC(=O)c2ccc3c(c2)OCO3)n1,0,-1,7,-1,-1,-1
Nc1ccccc1SCC(=O)Nc1nccs1,2,2,-2,1,0,-1
CCOC(=O)CSc1nc2sc3c(c2c(=O)n1-c1ccc(C)cc1)CCN(C)C3,0,-1,/,6.1*,0,0
CCOc1ccc(S(=O)(=O)N2CCN(CCNS(=O)(=O)c3ccc(C)cc3)CC2)cc1,-2,0,/,0,0,-1
CC(C)CN1C(=O)c2ccc(NC(=O)C3CC3)cc2C1=O,1,1,-2,1,0,-1
CCN(CC)CCn1c2ccccc2c2nc3ccccc3nc21,6,2,64*,6.1*,-1,0
Cn1c(-c2ccccc2)cc(=O)cc1-c1ccccc1,1,0,/,1,1,-1
NNC(=O)c1ccc(COc2ccc(Br)cc2)o1,1,3,78*,3,0,-1
O=C(CNC(=O)c1ccc(Br)o1)NNC(=O)c1ccccc1O,0,0,13,1,0,0
CCOC(=O)c1ccc(-c2c(-c3ccccc3OC)sc3cc4c(cc23)OCO4)cc1F,1,1,48*,3,-1,-1
Cc1noc(C)c1COc1cccc(C(=O)OCC(=O)NCCN2C(=O)CSC2=O)c1,0,0,-1,-1,0,-1
COc1ccc(-c2cc(C(=O)Nc3ccc(C(N)=O)cc3)c3ccccc3n2)cc1,11*,0,28,1,1,-1
NNC(=O)c1nnsc1-c1csnn1,10*,4,/,5,2,1
CCc1ccccc1NC(=O)c1cnc2scc(C)n2c1=O,3,1,40,1,1,-1
COC(=O)c1cc(OC)c(OC)cc1NCC(=O)Nc1ccc(OC)c(OC)c1,-3,0,72*,-1,-1,-1
